G9a inh-1: qHTS Assay for Inhibitors of Histone Lysine Methyltransferase G9a; Histone-lysine N-methyltransferase EHMT2 (Homo sapiens), Q96KQ7; G9a H3K9 monomethylation, AlphaScreen, 2 h; Potency, µM (titrated, usually from 102 µM), for inactives: top-dose activity, negative = inhibition, most hits filed as inhibitors; 350,000 tested, 8.8% active; also: potency is read from the fitted curve at half-maximal effect; % is scaled to controls: 0 for no effect and ±100 for the full control effect; nearly all actives have a fitted effect of over 75% in size
Target sequence (Q96KQ7 913-1193 limits assumed): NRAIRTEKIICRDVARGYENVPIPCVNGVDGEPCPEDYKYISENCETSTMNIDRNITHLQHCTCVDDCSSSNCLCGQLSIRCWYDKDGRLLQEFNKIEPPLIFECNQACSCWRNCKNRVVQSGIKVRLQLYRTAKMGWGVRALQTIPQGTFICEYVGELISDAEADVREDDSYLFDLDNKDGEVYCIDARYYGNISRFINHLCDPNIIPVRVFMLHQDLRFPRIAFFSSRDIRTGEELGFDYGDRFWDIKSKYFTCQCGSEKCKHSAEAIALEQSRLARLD
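Using a bead-based AlphaScreen, monomethylated H3K9 product from 2 h room-temperature reactions (G9a 20 nM, peptide 500 nM, SAM 20 uM) was detected with 0.5 ug/mL rabbit anti-H3K9me1 antibody.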
BAZ2B inh: qHTS Assay for Inhibitors of BAZ2B; Bromodomain adjacent to zinc finger domain protein 2B (Homo sapiens), Q9UIF8; 360,000 tested, 4.4% active; AID 504333, 2011; AlphaScreen BAZ2B-H3K14Ac peptide displacement; Potency, µM (highest dose often 114 µM), without a hit: at the highest dose activity change, negative = inhibition, hits mostly inhibitors; also: potency is read from the fitted curve at half-maximal effect; % is scaled to controls: 0 for no effect and ±100 for the full control effect; nearly all actives have a fitted effect of over 60% in size
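AlphaScreen displacement: compounds (up to 110uM) incubated 30 min at room temperature with a preformed 50 nM BAZ2B/50 nM biotinylated H3K14Ac peptide complex in PBS pH 7.4 with Tween-20. Donor and acceptor beads at 10 ug/mL final added, 20 min light-protected before reading.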
HP1b binding inh: HTS for Inhibitors of HP1-beta Chromodomain Interactions with Methylated Histone Tails; Chromobox protein homolog 1 (Homo sapiens), P83916; AlphaScreen HP1-beta / biotin-H3K9me3 peptide binding; Potency, µM (highest dose often 114 µM), inactives show at the top dose activity change, negative = inhibition, actives largely listed as inhibitors; 390,000 tested, 0.56% active; AID 540317, 2011; also: potency is read from the fitted curve at half-maximal effect; nearly all actives have a fitted effect of over 70% in size
Target sequence (P83916 whole entry, looked up): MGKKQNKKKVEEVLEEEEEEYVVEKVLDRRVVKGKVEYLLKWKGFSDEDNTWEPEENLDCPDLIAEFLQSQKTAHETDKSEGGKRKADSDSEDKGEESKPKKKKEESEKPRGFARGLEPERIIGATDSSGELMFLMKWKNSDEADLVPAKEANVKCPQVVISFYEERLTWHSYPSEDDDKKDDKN
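HP1-beta protein (50 nM final) preincubated 30 min at room temperature with biotinylated H3(1-18)K9me3 peptide (50 nM) in PBS pH 7.4, 0.01% Tween-20, then compound added for 30 min. AlphaScreen streptavidin donor/nickel chelate acceptor beads (10 ug/mL final), 30 min dark, luminescence read.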
JMJD2A Tudor: qHTS Assay for Inhibitors of JMJD2A-Tudor Domain; Lysine-specific demethylase 4A (Homo sapiens), O75164; AlphaScreen JMJD2A-Tudor / H3K4me3 peptide binding; Potency, µM (series often up to 114 µM), inactives show top-dose activity change, negative = inhibition, most hits filed as inhibitors; 390,000 tested, 4.4% active; AID 504339, 2011; also: potency is read from the fitted curve at half-maximal effect; % is scaled to controls: 0 for no effect and ±100 for the full control effect; nearly all actives have a fitted effect of over 50% in size
GLS inhibitor: qHTS for Inhibitors of Glutaminase (GLS) | Glutaminase kidney isoform, mitochondrial (Homo sapiens), O94925 | GLS enzymatic activity, qHTS titration | Potency, µM (series often up to 45.5 µM), without a hit: top-dose activity change, negative = inhibition, actives largely listed as inhibitors | 410,000 tested, 0.21% active | AID 624170, 2012; also: potency is read from the fitted curve at half-maximal effect; % is scaled to controls: 0 for no effect and ±100 for the full control effect
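Two-point fluorescence kinetic (t0, 30 min RT) for hKGA; glutamate detected via glutamate oxidase–HRP–Amplex Red. Substrate: 1 mM L-glutamine solution; buffer 45 mM KH2PO4, pH 8.2.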
G9a inh-2: qHTS Assay for Inhibitors of Histone Lysine Methyltransferase G9a: Hit Confirmation; 370 tested, 89% active; Potency, µM, most hits filed as inhibitors; shares compounds with JMJD2A Tudor; G9a H3K9 monomethylation, AlphaScreen, 2 h; also: potency is read from the fitted curve at half-maximal effect; nearly all actives have a fitted effect of over 65% in size
RGS4 inh: qHTS for Inhibitors of Regulator of G Protein Signaling(RGS) 4: Hit Validation. RGS4 GAP activity, Transcreener GDP fluorescence polarization. shares compounds with JMJD2A Tudor. 25 tested, 80% active. AID 602388, 2012. Potency, µM, hits mostly inhibitors
Target sequence (P49798 whole entry, looked up): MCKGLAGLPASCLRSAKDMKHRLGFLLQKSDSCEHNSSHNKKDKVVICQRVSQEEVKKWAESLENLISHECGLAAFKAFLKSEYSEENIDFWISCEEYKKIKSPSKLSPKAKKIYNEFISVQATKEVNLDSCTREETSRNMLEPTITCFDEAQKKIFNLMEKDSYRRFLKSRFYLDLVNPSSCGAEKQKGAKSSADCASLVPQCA
* marks the source's active call; other numbers are inactive results; ? = inconclusive; / = not tested or not shown; [ ] = dose if it differs, or a comment. Compounds with a hit are over-represented: about 10% of the library has one in this group of screens. Calls follow the shape of the dose curve; as a rule, active = well fitted curve in the direction sought with a large enough effect; inconclusive = small, poorly fitted or top-dose-only effect, or another doubt; inactive = no such curve, though single readings can be large; an effect the other way counts as inactive or inconclusive.

SMILES | G9a inh-1 | BAZ2B inh | HP1b binding inh | JMJD2A Tudor | GLS inhibitor | G9a inh-2 | others
Cn1c(COc2ccccc2O)[n+](C)c2ccccc21 | -5% | 3% | 48% | -8% | 0% | /
Cc1ccc(CNC(=O)CN2C(=O)COc3ccc(S(=O)(=O)N4CCC(C)CC4)cc32)cc1 | ? | 0% | 41% | -5% | 3% | ?
Cc1ccc(S(=O)(=O)c2nc(-c3ccc(F)cc3)oc2SCC(=O)NC2CCCCC2)cc1 | -9%[59 µM] | 30% | 52% | 1% | 5% | /
Cc1cccc(NC(=O)c2c(NC(=O)c3ccccc3)sc3c2CCCC3)c1 | 1.3µM* | 56µM* | -7% | 79µM* | 0% | 2*
CN(C)c1ccc(NC(=O)CN2CCN(S(=O)(=O)c3cc(Cl)ccc3Cl)CC2)cc1 | 1.4µM* | 35µM* | ? | ? | 39% | 4.5*
COc1cc2c(C(=O)OCCN(C)C)c(CSc3ccccc3)n(C)c2cc1Br | -24% | -21% | -3% | -31% | 11% | /
COc1cccc(CNc2ccc(S(N)(=O)=O)cc2)c1OCc1ccccc1F | 19%[59 µM] | -36% | -2% | -28% | -1% | /
COc1ccc(S(=O)(=O)n2ccc(C(C)Oc3ccc(-c4ccccc4)c(F)c3)n2)cc1 (centres undefined) | 55%[59 µM] | 7% | 76% | 2% | -7% | /
CCN(CC)c1ccc(NC(=O)Nc2cccc(C(C)=O)c2)cc1 | 1.8µM* | 32µM* | -69% | 35µM* | 60% | 3.2*
CCn1c2ccccc2c2cc(CN3CCN(Cc4cc(OC)c(O)c(OC)c4)CC3)ccc21 | 0.71µM* | 22µM* | ? | 11µM* | 13% | 18*
O=C(OCC(=O)c1ccccc1Br)c1ccccn1 | ? | 10µM* | 3% | 8.9µM* | 11% | 1.6*
CC(C)C(=O)Nc1cccnc1 | 12%[59 µM] | -1% | 28% | -20% | -2% | /
COc1ccc(-c2csc(NC(=O)C3=COCCO3)n2)c(OC)c1 | ? | ? | 12% | -21% | 1% | /
CN(C)c1ccc(NC(=O)CCSc2nc(-c3ccco3)cc(C(F)(F)F)n2)cc1 | 0.71µM* | ? | -3% | ? | 7% | 1.3*
CCOC(=O)N1CCc2c(sc(NCc3cccs3)c2C(=O)Nc2cc(OC)ccc2OC)C1 | 1.6µM* | -38% | ? | 3.2µM* | -2% | 1.1*
O=C(O)Cc1ccccc1C(=O)O | 8%[59 µM] | -4% | 37% | -15% | -3% | /
O=[N+]([O-])c1ccc(Nc2ccc(F)cc2)nc1 | -5%[59 µM] | -29% | 22% | -19% | 8% | /
Cc1cc(C(=O)NCc2ccco2)on1 | -18% | 1% | 16% | -34% | -3% | /
CCN(CC)c1ccc(NC(=O)COC(=O)C23CCC(=O)N2c2ccccc2S3)cc1 (centres undefined) | ? | ? | ? | ? | 9% | 5*
COc1ccc2nc(NC(=O)CSc3nc(C)cc(=O)[nH]3)sc2c1 | 2.8µM* | -20% | 11% | 13%[57.1 µM] | 10% | 25*
O=C(CSC1=NCCS1)N1CCc2ccccc21 | ? | -1% | 21% | 15% | -1% | 1.6*
CCc1ccc2c(c1)CCCN2C(=O)c1ccccc1C(=O)O | ? | 56µM* | 25% | ? | -2% | ?
COc1ccc(N2CCN(CC(=O)Nc3cc(C)on3)CC2)cc1 | 1.8µM* | 20µM* | ? | 2.8µM* | 56% | 1.6*
CC1(C)S[C@@H]2[C@H](NC(=O)Cc3ccccc3)C(=O)N2[C@H]1C(=O)O | 21% | -31% | 7% | -9% | 1% | /
CCc1ccccc1NC(=O)CN(C)Cc1c(O)ccc2ccccc12 | 1.8µM* | ? | ? | 56µM* | -16% | 0.4*
SMILES | G9a inh-1 | BAZ2B inh | HP1b binding inh | JMJD2A Tudor | GLS inhibitor | G9a inh-2 | others
COc1cccc(C(=O)NNC(=S)NC2CCCCC2)c1 | 19%[59 µM] | 7% | 36% | -9% | 12% | /
O=C(Nc1ccc(F)cc1)C1CC(=O)n2ncnc2N1 (centres undefined) | -1% | -1% | 7% | -7% | -2% | /
COc1ccc(NS(=O)(=O)c2ccc3nc(-c4ccccc4)[nH]c3c2)cc1 | 9%[59 µM] | 2% | 44% | 0% | 7% | /
CCCCCOc1ccc(/C=c2\sc3nc(=O)c(-c4ccccc4)nn3c2=O)cc1OC | -9%[59 µM] | -5% | 2% | -4% | 6% | /
O=C(CCc1ccccc1)Nc1sc2c(c1C(=O)O)CCCC2 | / | / | 21% | -19% | 4% | /
Oc1ccc2ccccc2c1CNc1cnc2ccccc2c1 | 1.4µM* | ? | -12% | ? | / | 0.5*
CCOC(=O)Cn1c(-c2cccnc2Cl)nc2cc(C)c(C)cc21 | 7% | 0% | 3% | -5% | 0% | /
Nn1c(SCC(=O)Nc2cccnc2Cl)nnc1-c1ccccc1 | ? | 7% | ? | 20µM* | -24% | 0.8*
COC(=O)CSc1cnc2ccccc2n1 | 17%[59 µM] | ? | 33% | 10% | 2% | /
Cc1c(C)c2cc3c(C)coc3cc2oc1=O | ? | -3% | 24% | 0% | 7% | /
CCCc1nnc(NC(=O)C(CC)OC(=O)c2cc(C)nc3ccccc23)s1 (centres undefined) | 3%[59 µM] | -6% | 4% | -23% | -15% | /
CCN(CC)c1ccc(NC(=O)COC(=O)Cc2ccsc2)cc1 | 2.8µM* | 45µM* | ? | 50µM* | 14% | 6.3*
Cc1sc2nc(-c3ccncc3)[nH]c(=O)c2c1-c1ccccc1 | 16%[59 µM] | 4% | / | / | / | /
Cn1c(=O)c2cccnc2c(=O)n1C | / | / | / | / | 14% | /
CCCCOC(=O)Nc1ccc(N(C)C)cc1 | 1.6µM* | 40µM* | ? | 79µM* | 19% | 1.6*
CCOc1ccc(C(=O)c2cnc3ccccc3c2N2CCN(CC)CC2)cc1 | ? | -26% | 38% | -32% | 3% | ?
Cc1ccc(CNc2ccc(N3CCOCC3)cc2)s1 | ? | 45µM* | ? | 50µM* | 97% | 10*
Cc1cccc(OC(C)C(=O)Nc2nonc2-c2ccc(Br)cc2)c1C (centres undefined) | ? | -23% | 40% | -16% | -6% | /
CCS(=O)(=O)Nc1ccc(C2=NN(C(=O)c3ccco3)C(c3cccs3)C2)cc1 (centres undefined) | -4% | -21% | 20% | -21% | -12% | /

From PubChem BioAssay
